# Rows were chosen to be rich in hits. Some 0.89% of all compounds tested hit in one or more screens of this group.
# LAP4-GFP MLPCN = yeast TOR pathway LAP4-GFP modulation; S. cerevisiae LAP4-GFP multiplex, flow cytometry GFP, 3 h; median GFP as percent of DMSO wells; GFP response vs DMSO, % at 10 µM; hit rate 0.34% among 320,000; AID 2023;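 active = GFP response vs DMSO above a set limit, about the screen mean plus 3 SD, cut at about 150% in these data; inconclusive = under 70 cell events counted for the yeast strain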
# RPL19A TOR yeast = alters RPL19A-GFP fluorescence in TOR pathway yeast screen. S. cerevisiae RPL19A-GFP strain, flow cytometry, 3 h; stronger effect = lower value. percent response vs DMSO, % at 10 µM. hit rate 0.3% among 330,000. AID 2025;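 active = percent response vs DMSO below 50%; inconclusive = fewer than 70 events counted for the yeast strain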;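 also: median channel GFP fluorescence of the barcoded RPL19A-GFP strain; ratio of sample median GFP to plate DMSO average so 100% = DMSO; lower means less RPL19A-GFP as with rapamycin TOR inhibition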
# AGP1-GFP MLPCN = yeast TOR pathway AGP1-GFP modulation | S. cerevisiae AGP1-GFP multiplex flow cytometry, 3 h; GFP as percent of DMSO wells | GFP response vs DMSO, % at 10 µM | AID 2066 | hit rate 0.02% among 320,000;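 active = GFP response relative to DMSO above a set limit, near screen average plus 3 SD, cut at about 150% in these data; inconclusive = fewer than 70 cells counted for the yeast strain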;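 also: median GFP channel fluorescence of the gated AGP1 strain per well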
# MEP2-GFP yeast = alters MEP2-GFP fluorescence in TOR pathway yeast screen. AID 2016. GFP response vs DMSO, % at 10 µM. S. cerevisiae MEP2-GFP strain, flow cytometry GFP, 3 h; 100% = DMSO control level. hit rate 0.51% among 330,000;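 active = GFP response versus DMSO above a set limit, roughly screen mean plus 3 SD, cut at about 180% in these data; inconclusive = fewer than 70 cells counted for a yeast strain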;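 also: median GFP fluorescence of the barcode-gated MEP2-GFP cells per well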
# CIT2 TOR yeast = alters CIT2-GFP fluorescence in TOR pathway yeast screen | S. cerevisiae CIT2-GFP strain, flow cytometry, 3 h; 100 means same as DMSO wells | GFP response vs DMSO, % at 10 µM | hit rate 0.065% among 320,000;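 active = GFP response relative to DMSO above a set limit, near the screen mean plus 3 SD, cut at about 150% in these data; inconclusive = Fewer than 70 cells measured for a yeast strain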;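 also: ratio of well median GFP fluorescence to mean of DMSO wells on the plate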
# Numbers without * were called inactive; ? = inconclusive; . = no result given; [ ] = another dose, or the depositor's remark.
SMILES,LAP4-GFP MLPCN,RPL19A TOR yeast,AGP1-GFP MLPCN,MEP2-GFP yeast,CIT2 TOR yeast
Cc1ccc(-c2nc(CSCC(=O)N3CCN(c4ccccn4)CC3)c(C)o2)cc1,108,99,108,103,101
COc1ccc(CC(=O)NCc2ccccn2)cc1OC,93,61,29,269*,110
Cc1nc(N)sc1-c1csc(Nc2ccc(Cl)cn2)n1,164*,91,96,95,93
CCOC(=O)c1c(NC(=O)CN2C(=O)NC(C)(c3ccc(OC(F)F)cc3)C2=O)sc(C)c1C (stereo not given),91,100,95,102,93
Cc1ccc(SSc2cc(C)ccc2N)c(N)c1,131,99,88,82,101
Oc1ccc(/C=N/n2cc(-c3ccccc3)[nH]c2=S)cc1,109,109,99,111,114
O=C(/C=C/c1cccc([N+](=O)[O-])c1)c1ccco1,147,88,85,91,84
COC(=O)c1ccc(CSc2nc3scc(-c4cccs4)c3c(=O)[nH]2)o1,104,39*[may fluoresce violet],?,178*[may fluoresce violet],?
CC(=O)c1cccc(Nc2nc(N3CCOCC3)nc(N3CCOCC3)n2)c1,90,56,18,226*[may fluoresce violet],?
CCCN(CCC)c1ccc(/C=C/c2ccc3cc(OCC)ccc3n2)cc1,96,76,15,231*[may fluoresce violet],?
O=C(COc1ccc2c3c(c(=O)oc2c1)CCC3)N1CCCCC1,97,101,93,103,96
CN1CCSc2ccc(C(=O)NCc3ccccc3F)cc21,121,100,91,106,90
CC(C)n1c(=S)[nH]c2c1c(=O)[nH]c(=O)n2C,90,.,34,267*,116
CC(=O)N/C(N)=N/c1nc2cc(C)ccc2o1,70,19*[may fluoresce violet],?,?,?
O=C(NCc1ccccn1)c1cc(-c2ccc(Cl)cc2)oc1C(F)(F)F,155*,77,79,90,79
CCSC1(SCC)N=C(N)C2(C#N)C(c3ccccc3)NC3=C(CCC3)C12C#N (stereo not given),97,42*[may fluoresce violet],20,277*[may fluoresce violet],?
COc1ccccc1NC(=O)C/C(C)=N/NC(=O)c1ccccn1,95,106,107,102,109
N=c1c(C(=O)NCCN2CCOCC2)cc2c(=O)n3ccccc3nc2n1CCc1ccccc1,77,14*[may fluoresce violet],?,251*[may fluoresce violet],?
COc1cccc(NC(=O)c2ccc3c(c2)CCCC3)c1,174*,77,84,77,57
Fc1ccc(-c2nc3c(-c4ccc(Cl)cc4)cnn3cc2CCN2CCOCC2)cc1,94,95,88,90,84
COc1ccc(-c2csc(N(Cc3ccccc3)C(=O)COc3ccc(Cl)cc3)n2)cc1,127,13*[may fluoresce violet],?,260*[may fluoresce violet],?
O=Cc1c(N2CCN(CCO)CC2)nc2ccccn2c1=O,97,101,103,107,105
CCN(CC)S(=O)(=O)c1ccc(C(=O)OCC(=O)NC2CCCC2)cc1,97,100,92,105,101
COc1ccc(C2c3c(oc4ccccc4c3=O)C(=O)N2CCN2CCOCC2)cc1OC (stereo not given),96,54,74,188*,90
COc1ccc(C)cc1NC(=O)C/C(C)=N/NC(=O)Cc1cccc2ccccc12,71,35*[may fluoresce violet],?,?,?
SMILES,LAP4-GFP MLPCN,RPL19A TOR yeast,AGP1-GFP MLPCN,MEP2-GFP yeast,CIT2 TOR yeast
Cc1cccc(N2C(=O)C3C4C=CC(C4)C3C2=O)c1 (stereo not given),93,48*[may fluoresce violet],?,238*[may fluoresce violet],?
CCN1/C(=C\C(=S)Nc2ccccc2)Sc2ccccc21,146,91,98,97,98
Cc1cccn2c(=O)c3cc(C(=O)NCC4CCCO4)c(=N)n(C4CCCCC4)c3nc12 (stereo not given),80,52,?,608*[may fluoresce violet],?
NS(=O)(=O)c1cccc(NC(=O)CSc2nc3ccccc3c(=O)n2Cc2ccco2)c1,101,102,95,102,94
COc1ccc2c(c1)cc(C(=O)N[C@@H](Cc1ccccc1)C(=O)O)n2C,86,18*[may fluoresce violet],?,467*[may fluoresce violet],?
COc1ccc(C2Nc3ccc4ccccc4c3-c3c2c(=O)oc2ccccc32)cc1 (stereo not given),87,79,86,114,91
COc1cc2c(cc1/C=C/C(=O)O)OC(C)C2 (stereo not given),82,93,92,90,101
Cc1cccc(OCC(=O)NCCNC(=O)c2ccccn2)c1,?,31*[may fluoresce violet],?,?,?
C/C(=N/NS(=O)(=O)c1ccc(Cl)cc1)c1cccc(NC(=O)c2ccncc2)c1,106,109,112,100,113
COc1cccc(C(=O)C(C#N)=C(SC)SC)c1,171*,95,96,93,71
CCN(C(=O)CN1C(=O)NC2(CCCc3ccccc32)C1=O)c1ccc(F)cc1 (stereo not given),86,85,88,94,81
COc1ccccc1/C=C\C=N\NC(=O)c1ccco1,105,100,99,94,100
COc1ccc(-c2ccc(SCC(=O)N3c4ccccc4CC3C)nn2)cc1OC (stereo not given),163*,109,108,183*,145
COc1ccc(OC)c(NC(=O)COC(=O)COc2c(Cl)cc(Cl)c3ccc(C)nc23)c1,74,22*[may fluoresce violet],?,221*[may fluoresce violet],?
CCOC(=O)CC1COCCN1Cc1cn(C)nc1-c1ccccc1F (stereo not given),63,17*[may fluoresce violet],?,199*[may fluoresce violet],?
CN(C(=O)c1ccc(NC(=O)Cc2ccc(NC(=O)C3CCCN(C(=O)C4CCC4)C3)cc2)cc1)C1CC1 (stereo not given),89,91,91,81,95
Cc1ccc(C(=O)N/N=C\c2ccc([N+](=O)[O-])s2)cn1,75,49*[may fluoresce violet],21,311*[may fluoresce violet],?
N#Cc1ccccc1Cn1cc(/C=C/[N+](=O)[O-])c2ccccc21,156*,93,98,84,89
Cc1ccc(OC(=O)c2cccc(S(=O)(=O)N(C)C)c2)c(-n2nc3ccccc3n2)c1,94,105,104,101,96
O=C(Cn1c(=O)c2cccn2c2ccccc21)NCCc1ccc(Cl)cc1,98,41*[may fluoresce violet],20,184*[may fluoresce violet],?
COc1ccc(C(=O)Nc2nnc(Cc3ccccc3)s2)c(OC)c1,105,100,103,107,102
CCOC(=O)C1C(=O)C=C(c2ccc(C)cc2)CC1c1ccco1 (stereo not given),113,91,91,240*,92

# Source: PubChem BioAssay
